# About 83,000 compounds went through this panel and 20% of them were active in at least one assay; those are over-represented in the sample as a whole.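 Method: cells in 96-well plates; compound added at one concentration; 48 h incubation; percent growth measured; values under 10 scored active.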 Unmarked numbers belong to inactive results. Calls of active or inactive are those of the source.
# Tested on: IGROV1 ovarian
# Experiment: NCI-60 one-dose screen, 48 h (100 = growth as untreated, 0 = no growth, -100 = all killed)
# Details: 10 µM unless noted
# Protocol: Growth inhibition of the IGROV1 human tumor cell line is measured as a screen for anti-cancer activity. Cells are grown in 96 well plates and exposed to the test compound for 48 hours. Compounds are tested at a single concentration, which is 10^-5 M for most compounds. The reported endpoint is percent growth (GI% or GIPRCNT), where numbers from 0 - 100% represent growth inhibition, and numbers from -100% - 0 represent cell death. For example, a value of 40 represents 60% growth inhibition. A value of 0 means no net growth occurred over the course of the experiment. A value of -40 indicates 40% of cells at the beginning of the experiment died by the end of the experiment. A value of -100 means all cells are dead at the end of the experiment.
# NCI-60 Human Tumor Cell Lines Screen was performed using the standard one-dose NCI protocol, which is described in more detail at https://dtp.cancer.gov/discovery_development/nci-60/default.htm.
# Compounds with GIPRCNT values below 10 were considered active. Activity score was based on GIPRCNT using the following formula: […]
# Score is 0 for GIPRCNT values of 100 or above, 50 for GIPRCNT values of 0, and 100 for GIPRCNT values of -100.
row,SMILES,growth
1,O=C1c2ccc3c4c(ccc(c24)C(=O)N1CCCCO)C(=O)N(CCCCO)C3=O,86.2%
2,COc1cc(CNC(=O)Cc2ccccc2)ccc1OCc1cn(-c2ccc(F)cc2)nn1,106%
3,Cc1cc2c(c(C)c1Cl)C(=O)/C(=C/c1ccco1)O2,59.2%
4,O=c1oc2ccc(Cl)cc2c(=O)n1-c1cc(C(F)(F)F)cc(C(F)(F)F)c1,16%
5,CN1CCN(Cc2ccc(C(=O)Nc3cncc(C#Cc4cnc5cccnn45)c3)cc2C(F)(F)F)CC1,31.5%
6,O=C(Nc1nc2c(s1)CCc1c-2c(Br)n(Cc2ccccc2)c1Br)c1ccccc1,18.8%
7,CCCCN1CCN(c2ccc3nc(-c4ccc5nc(-c6ccc(OC)c(OC)c6)[nH]c5c4)[nH]c3c2)CC1,-13.2% (active)
8,COc1ccc(-c2c(-c3ccc(OC)c(O)c3)cnc3ncnn23)cc1,110%
9,O=C(/C=C/c1ccc(C(F)(F)F)cc1)c1ccc(Nc2nc(NCCO)nc(Nc3ccc(Cl)cc3)n2)cc1,83.5%
10,COc1cccc2c(=O)c3c(sc12)c(NCCCNCCO)nc1ccccc13,26.2%
11,COc1ccc2occ(C3=C(c4c[nH]c5ccccc45)C(=O)NC3=O)c2c1,41.5%
12,Nc1ccc(-c2nc3cc(Oc4ccc(Oc5ccc6[nH]c(-c7ccc(N)cc7)nc6c5)cc4)ccc3[nH]2)cc1,120%
13,O=C(Nc1ccc(N2CCNCC2)cc1)c1[nH]ncc1Nc1ncnc2sc3c(c12)CCC3,-9.21% (active)
14,Oc1c(C(Nc2ccccn2)c2cccc(Oc3ccccc3)c2)ccc2cccnc12 (stereo not given),-91.7% (active)
15,O=C(Nc1ccc(I)cc1F)c1cc(Cl)ccc1O,16.2%
16,Nc1nc(-c2cnccn2)nn1-c1nc2ccccc2s1,100%
17,CCOC(=O)c1c2c(c(C)n1Cc1ccc(OC)cc1)-c1oncc1CC2,80.8%
18,CNC(=O)c1cc(Oc2ccc(CC(=O)Nc3cc(C(C)(C)C)cn3C)cc2)ccn1,67%
19,COc1ccc(-c2nc(-c3ccccn3)c(-c3ccccn3)n2CC(C)C)cc1OC1CCCC1,19.6%
20,c1ccc(CNc2nc(Nc3ccccc3)nc3ccccc23)cc1,63.2%

row,SMILES,growth
1,COc1ccc(C2C3=C(COC3=O)N(CCO)c3cc4c(cc32)OCCO4)cc1 (stereo not given),80.7%
2,O=c1oc2ccc(F)cc2c(=O)n1-c1ccc(F)cc1F,30.1%
3,CCn1c(-c2nonc2Nc2ccc(OC)cc2)nc2ccccc21,106%
4,O=C(Nc1ccc(-c2nc3cc4ccccc4cc3[nH]2)cc1)c1cccc(Br)c1,33.2%
5,CN(CCc1ccccc1)C(=S)N(C(=O)c1ccc([N+](=O)[O-])cc1)c1ccc(Cl)cc1,105%
6,Clc1ccc(COc2ccc(Nc3ncnc4onc(-c5ccccc5)c34)cc2)cc1,83.4%
7,CC1=NCC2NC(=O)NC(C)=C12 (stereo not given),97%
8,COc1ccc(-c2nsc3c2NC(=O)CC3c2ccc3c(c2)OCCO3)cc1 (stereo not given),49%
9,CCOC(=O)CSc1c(-c2ccccc2)c2cc(Cl)ccc2[nH]c1=O,99.1%
10,CC(C)Cn1c2c(c(=S)[nH]c1=O)CCC2,103%
11,Cc1sc2ncnc(Sc3nc4ccccc4[nH]3)c2c1C,-76.5% (active)
12,O=Cc1c(OCc2cnnn2CC(=O)Nc2ccc(Br)cc2)ccc2ccccc12,85.9%
13,O=c1oc2ccc(Cl)cc2c(=O)n1-c1ccc(I)cc1F,14.9%
14,COc1ccc(/C=c2\sc3n(c2=O)NC2C(N=3)N(C)C(=O)N2C)cc1 (stereo not given),99.8%
15,O=c1c(-c2nc3ccccc3[nH]2)cc2ccccc2n1Cc1cn(Cc2ccccc2Cl)nn1,27.9%
16,O=S(=O)(c1ccccc1)n1cc2c(c1-c1ccccc1)CCc1sc(Nc3ccccc3)nc1-2,115%
17,O=C(/C=C/c1ccc(Cl)cc1)c1ccc(Nc2nc(NCCO)nc(Nc3ccc(Cl)cc3)n2)cc1,80.1%
18,Nc1ccccc1-c1ccc(-c2ccc(Cl)cc2)c2c1[nH]c1ccccc12,62.3%
19,Cn1c(C(=O)c2cccc3ccccc23)nc2ccccc21,-6.8% (active)
20,CCC(C)(C)C(=O)O[C@H]1C[C@@H](C)C=C2C=C[C@H](C)[C@H](CC[C@@H]3CC=CC(=O)O3)[C@H]21,97.2%

# — PubChem BioAssay (NCI)
